Only a sample is shown.
aSyn 5UTR act: Activators via SNCA 5'UTR binding, MLPCN | alpha-synuclein 5'UTR reporter, activators screen | AID 1814 | activity score, % (tested at 7.5 µM), hits read low | 300,000 compounds, 7.1% hits; in the data active = activity score below about -60%
* hit, by the source's call.

SMILES	aSyn 5UTR act
COc1ccc(/C=C2\CN(Cc3ccccc3)C/C(=C\c3ccc(OC)cc3OC)C2=O)c(OC)c1	-68.0*
COc1ccc(-c2csc(NC(=S)NC(=O)/C=C/c3ccco3)n2)cc1OC	62.9
Cn1c(C(C#N)C(=O)c2ccco2)nc2ccccc21 (stereo not drawn)	-125.0*
COc1cc(CN2CCCCC2)ccc1OCc1ccccc1	-65.5*
CSc1ccccc1NC(=O)C(=O)c1c[nH]c2ccccc12	-146.0*
O=c1cc(-c2ccc3c(c2)OCCO3)oc2ccc(Cl)cc12	-149.4*
C=CCC1(CC=C)CCCN1C(=O)C1CCC(=O)N(CCc2ccc(OC)cc2)C1 (stereo not drawn)	-209.6*
COC(=O)C1CCCCN1C(=O)c1ccc2oc(Cc3ccccc3)nc2c1 (stereo not drawn)	-87.9*
O=C(NCCc1ccccc1)c1ccncc1	-145.7*
C#CC[N+](C)(C)CCCCCCCCCC	75.3
O=C(CSc1ccc(F)cc1)Nc1ccccc1Br	-74.5*
CCOC(=O)c1ccc2nc(NC(=O)c3cccs3)sc2c1	-105.1*
CC(C)(C)c1ccc(Oc2ccc(N)cn2)cc1	87.0
CCc1ccc(C(=O)Cn2ccsc2=N)cc1	-101.5*
CC1CC(c2ccccc2)=Nc2ccccc2N1 (stereo not drawn)	-100.5*
COC(=O)c1cc(C(=O)N2CCN(c3cccc(C)c3C)CC2)cc([N+](=O)[O-])c1	78.0
Cc1ccc(-c2nc(-c3ccccc3)no2)cc1	57.4
N=C1/C(=C/c2ccc(OCc3ccccc3)cc2)C(=O)N=C2SC(CC(=O)N3CCOCC3)=NN12	-95.1*
COc1cccc(-c2nc(-c3ccc4c(c3)NC(=O)CO4)cs2)c1	-197.1*
O=C(NCCc1ccc(F)cc1)Nc1ccc2c(c1)OCO2	-138.9*
N#CCN1CCN(CC(=O)Nc2ccc(OCc3ccccc3)cc2)CC1	-62.4*
COc1ccc(/C=N/NC(=O)c2cccnc2)cc1COc1ccc([N+](=O)[O-])c(C)c1	97.9
N/C(=N\OC(=O)Cc1ccccc1)c1ccccc1Cl	-143.5*
c1ccc(CCNc2ncnc3ccccc23)cc1	-117.0*
COc1cccc(/C=N/Nc2nnc3c(n2)[nH]c2ccccc23)c1OC	-83.7*
SMILES	aSyn 5UTR act
CCn1c(C)c(C)c2cc(C(=O)Nc3cccc(Cl)c3)ccc21	-117.4*
Cc1ccc(-n2nnnc2CNC(=O)c2ccc([N+](=O)[O-])o2)cc1C	-98.1*
Cc1cc(OCc2cc(C(=O)N(C)CC3CCOCC3)no2)cc(C)c1Cl	-71.6*
CC(=O)c1cccc(OCc2cc(C(=O)N(C)CCC3CCOCC3)no2)c1	-85.5*
COc1ccccc1C(=O)Nc1ccc2c3c(cccc13)CC2	-117.6*
Cc1nc2cc(NC(=O)Nc3nccs3)ccc2n1C	-99.3*
CC1(C(=O)OCC(=O)Nc2ccccc2)CC1(Cl)Cl (stereo not drawn)	-68.6*
Cc1cc(C(=O)N/N=C/c2cccc(Cl)c2Cl)no1	-107.8*
COc1ccc(CC(=O)n2nc(-c3ccc(Cl)cc3)nc2NCc2ccco2)cc1	-105.2*
Cc1cc(C)c(C#N)c(SCc2nnc(-c3ccccc3)o2)n1	102.4
O=C(Nc1nccs1)c1ccc(-c2ccccc2[N+](=O)[O-])o1	-134.6*
Cc1ccc(-c2cn(-c3ccccc3F)c(=S)[nH]2)cc1	-124.0*
COc1ccc(-c2nc(C#N)c(NC(C)C)o2)cc1	-68.4*
Fc1ccccc1/C=N/Nc1ncnc2nc[nH]c12	-62.5*
CCn1nc(C)c(CNC(=O)Nc2ccc3c(c2)OCO3)c1C	-70.5*
Cc1cc(NC(=O)c2cc(C(C)C)on2)no1	-139.8*
CC(C)(C)c1csc(CS(=O)(=O)c2ccccn2)n1	-62.8*
N=C1CCCN1CC(=O)c1ccc(Br)cc1	-87.5*
COc1ccc(-c2cc(=O)c3ccccc3s2)cc1	-248.0*
O=C(Nc1ccccn1)c1ccco1	-100.3*
COc1ccc(C2=C(C=O)Cc3ccccc3O2)cc1	98.0
Cn1cc(CCNCc2cn[nH]c2-c2ccc(-c3ccccc3)cc2)cn1	-98.0*
N/C(=N\OC(=O)c1ccccc1)c1ccncc1	-121.6*
Cc1c(C(=O)O)cccc1-c1ccc(/C=N/n2cnnc2)o1	-78.7*
C/[N+]([O-])=C/c1c(OCc2ccc(Cl)cc2Cl)ccc2ccccc12	-72.1*
SMILES	aSyn 5UTR act
COc1cccc(NC(=O)c2cccc(OC)c2OC)c1	-168.0*
N/C(=N\OC(=O)/C=C/c1ccccc1)c1ccccn1	-99.4*
Cc1ccnc2nc(NC(=O)c3ccco3)nn12	-80.8*
CCCCN(C(=O)NC(=O)Nc1nc2ccc(OC)cc2s1)S(C)(=O)=O	-82.9*
Cc1ccc(/C=N/NC(=O)c2ccoc2C)s1	-120.0*
O=C(Nc1ccccc1)c1ccc(OC(=O)c2ccccc2)cc1	-62.8*
C=CCSc1nnc(-c2sc(-c3ccccc3)nc2C)n1C	-63.8*
Cc1ccc(Nc2nc3nonc3[nH]c2=O)cc1Cl	-72.1*
O=C(Nc1ccc(Nc2ccccc2)cc1)c1ccccc1F	-174.2*
Nn1c(SCC(=O)NC(=O)Nc2ccc3c(c2)OCCO3)nnc1C1CC1	-95.8*
COc1ccc(C(CC(=O)c2ccc(O)cc2)S(=O)(=O)c2ccc(C)cc2)cc1 (stereo not drawn)	-250.3*
Cc1ccc(N2Cc3ccccc3C2=S)cc1	-154.0*
Cc1ccc(N/N=C(\C#N)C(=N)N2CCCCC2)cc1	-91.2*
COc1ccc(NC(=O)c2ccc(C)cc2Cl)c([N+](=O)[O-])c1	-131.2*
CCOC(=O)c1cnc2ccc(Cl)cc2c1N1CCN(C)CC1	-96.9*
O=C(Cc1cccs1)N/N=C/C=C/c1ccccc1[N+](=O)[O-]	-98.7*
COCCC1CCCCN1C(=O)c1ccc2nc(Cc3ccccc3F)oc2c1 (stereo not drawn)	-131.1*
Oc1ccccc1N1CCN(c2ccc3ccccc3n2)CC1	-137.9*
O=C1C=C(c2ccccc2)C[C@H](c2cccs2)[C@H]1n1nnc([N+](=O)[O-])n1	88.3
CCCCOC(=O)Nc1ccc(C(=O)OC)cc1	-110.0*
Cc1oc(C(C)(C)C)cc1C(=O)Nc1ccc2c(c1)OCO2	-87.0*
C/C(=N/N1CCN(c2ccccc2)CC1)c1cccc([N+](=O)[O-])c1	-70.3*
O=C1/C(=C/c2ccc(F)cc2)CCC1C1CCCC1 (stereo not drawn)	-132.9*
CC(=O)Nc1c(-c2ccc3ccccc3c2)nc2ccccn12	-124.3*
Cc1c(C(=O)Nc2ccc(Cl)cc2)c2ccccn2c1CCc1ccncc1	-115.1*
SMILES	aSyn 5UTR act
Cc1ccc(Cn2nc(C)c(NC(=O)c3cc(-c4ccc5c(c4)OCO5)on3)c2C)cc1	42.7
Cc1cc(NC(=O)CSc2nc3ccsc3c(=O)n2Cc2ccccn2)n[nH]1	-78.7*
Cc1ccccc1OCCCCn1cnc2ccccc21	-83.4*
O=C(Nc1ccc(-n2ccc(C(F)(F)F)n2)cc1)Nc1cccc(Cl)c1	-81.0*
COCCCNC(=O)c1ccc(N2CCCC2)c(NS(=O)(=O)c2ccc(C)cc2)c1	-72.5*
CC(C)/C=C1\CC/C(=C\c2cccnc2)C1=O	-61.6*
CC(C)CC(=O)NC(=S)Nc1ccc(Cl)cn1	-67.9*
COc1ccc(Cc2nc(-c3ccncc3)no2)cc1	-79.4*
Cc1nc2ccc(NC(=O)c3ccc([N+](=O)[O-])cc3)cc2[nH]1	-106.0*
O=C(/C=C/c1ccc(F)cc1)NCc1ccco1	-75.1*
COc1ccc(C(=O)CCNc2ccc(F)cc2)cc1	-114.2*
COc1ccc(NCc2nnc(SCC(=O)c3ccc(OC)cc3)n2C)cc1	-127.4*
CCOC(=O)N/N=C/c1ccccc1F	-135.4*

Screening results deposited in PubChem by Broad Institute.
